From PubChem
PABP polyA inh = blocks human PABP binding to poly(A) RNA; calls only at 35 µM; 290,000 tested, 1% active; AID 2014; P11940; fluorescence polarization;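 also: calls also rest on retests at 20 µM and on dose response follow-up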
eIF4H FP inh = inhibitors of RNA binding by human eIF4H | eIF4H fluorescence polarization binding assay | Q15056 | inhibition, % at 35 µM | 290,000 tested, 0.94% active;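 also: calls also rest on retests at 20 µM and on dose response follow-up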
14-3-3 Bad PPI = disrupts binding of bovine 14-3-3 zeta to phospho-Bad peptide; TR-FRET 14-3-3zeta/Dy647-pBad peptide displacement, 1 h; inhibition, % at 21.7 µM; 220,000 tested, 0.71% active;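 active = inhibition above about 70%, limit read from the data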
MLLE-PAM2 inh = blocks PAM2 peptide binding to the PABP1 MLLE domain; 360,000 tested, 0.36% active; inhibition, % at 20 µM; P11940; GST-MLLE / FITC-PAM2 fluorescence polarization; in the data active = inhibition above about 35%, passing the limit was not always enough
eIF4E 4G PPI = inhibitors of eIF4E and eIF4G interaction in translation initiation | P63073+Q04637 | TR-FRET eIF4E-eIF4GI(517-606) binding, 2 h | inhibition, % at 21.7 µM | 220,000 tested, 0.37% active;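 active = inhibition above about 30%, limit read from the data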
Target sequence (P63073 whole entry, looked up): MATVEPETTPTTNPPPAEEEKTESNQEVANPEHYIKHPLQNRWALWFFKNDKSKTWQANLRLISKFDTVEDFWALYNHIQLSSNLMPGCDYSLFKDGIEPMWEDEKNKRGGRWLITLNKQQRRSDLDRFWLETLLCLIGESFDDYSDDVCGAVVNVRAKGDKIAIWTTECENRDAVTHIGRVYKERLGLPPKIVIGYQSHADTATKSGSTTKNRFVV
Target sequence (Q04637 whole entry, looked up): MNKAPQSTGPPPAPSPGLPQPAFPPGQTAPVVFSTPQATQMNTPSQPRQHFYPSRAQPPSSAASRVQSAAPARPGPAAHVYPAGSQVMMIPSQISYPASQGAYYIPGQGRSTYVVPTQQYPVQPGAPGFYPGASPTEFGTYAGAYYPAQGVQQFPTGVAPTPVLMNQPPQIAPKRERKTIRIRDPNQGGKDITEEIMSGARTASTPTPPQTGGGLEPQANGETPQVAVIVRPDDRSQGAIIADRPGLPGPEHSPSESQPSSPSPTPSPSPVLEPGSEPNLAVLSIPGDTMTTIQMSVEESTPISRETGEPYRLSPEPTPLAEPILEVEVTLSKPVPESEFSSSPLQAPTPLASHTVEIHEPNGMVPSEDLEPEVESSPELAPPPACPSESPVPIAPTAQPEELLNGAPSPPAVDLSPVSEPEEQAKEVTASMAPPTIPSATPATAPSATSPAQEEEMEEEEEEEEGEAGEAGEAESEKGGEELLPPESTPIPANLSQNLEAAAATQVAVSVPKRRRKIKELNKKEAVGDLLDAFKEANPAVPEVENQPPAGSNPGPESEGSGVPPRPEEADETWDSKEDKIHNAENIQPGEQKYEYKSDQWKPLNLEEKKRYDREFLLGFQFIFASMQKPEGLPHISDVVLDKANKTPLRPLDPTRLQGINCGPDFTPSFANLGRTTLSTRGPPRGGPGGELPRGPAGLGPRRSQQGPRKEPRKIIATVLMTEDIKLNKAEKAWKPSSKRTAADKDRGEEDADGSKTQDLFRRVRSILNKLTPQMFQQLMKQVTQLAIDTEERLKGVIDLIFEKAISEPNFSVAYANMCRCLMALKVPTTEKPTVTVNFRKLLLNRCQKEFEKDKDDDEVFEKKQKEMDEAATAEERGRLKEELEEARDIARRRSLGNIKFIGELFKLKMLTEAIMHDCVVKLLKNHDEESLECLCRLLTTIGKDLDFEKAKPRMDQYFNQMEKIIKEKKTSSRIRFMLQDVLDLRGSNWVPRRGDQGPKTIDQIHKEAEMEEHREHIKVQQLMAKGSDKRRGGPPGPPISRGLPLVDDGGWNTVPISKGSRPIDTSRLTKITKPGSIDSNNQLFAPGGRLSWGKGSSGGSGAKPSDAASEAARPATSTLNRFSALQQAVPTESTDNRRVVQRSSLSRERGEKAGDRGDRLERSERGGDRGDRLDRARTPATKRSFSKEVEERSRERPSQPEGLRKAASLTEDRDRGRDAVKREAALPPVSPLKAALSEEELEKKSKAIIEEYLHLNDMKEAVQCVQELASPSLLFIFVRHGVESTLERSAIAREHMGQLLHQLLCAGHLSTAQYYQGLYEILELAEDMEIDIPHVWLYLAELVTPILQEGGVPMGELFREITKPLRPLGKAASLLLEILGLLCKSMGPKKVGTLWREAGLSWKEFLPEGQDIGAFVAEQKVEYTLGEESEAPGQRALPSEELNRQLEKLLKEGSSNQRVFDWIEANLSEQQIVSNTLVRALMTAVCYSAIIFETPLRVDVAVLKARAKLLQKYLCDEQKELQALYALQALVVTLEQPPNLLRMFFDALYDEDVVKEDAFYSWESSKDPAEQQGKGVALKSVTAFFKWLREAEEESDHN
A number is an active result; . = inactive; ? = inconclusive; / = not tested or not shown; + = active, no number; [ ] = another dose, or the depositor's remark. Compounds with a hit are over-represented: about 1.9% of the library has one in this group of screens. Unless noted, no rule for the calls is given here.

SMILES	PABP polyA inh	eIF4H FP inh	14-3-3 Bad PPI	MLLE-PAM2 inh	eIF4E 4G PPI
C[N+]1(CC(=O)OCCCc2ccccc2)CCCCC1	+	.	.	.	.
Cc1ccc(C)c(NC(=S)NCCN(C2CCCCC2)C2CCCC2)c1	.	.	.	.	97
C=CCN(Cc1cn(C)nc1-c1cccc(Cl)c1)C1CCS(=O)(=O)C1 (centres undefined)	.	.	96	.	.
NS(=O)(=O)c1cccc2c1c([N+](=O)[O-])cc1nc(O)c(O)nc12	/	/	/	38	/
CC(=O)N1CCC2(CC1)C/C(=N\NC(=S)Nc1ccccc1C)c1cc(O)ccc1O2	.	8.5	.	.	.
Cn1cccc1/C=C1\SC(=S)N(NC(=O)c2ccccc2O)C1=O	+	81.6	.	.	.
CC(=O)Nc1ccc2nc(-c3ccco3)[nH]c2c1	.	.	.	.	.
Cc1cc(O)c(Sc2ncn[nH]2)cc1NS(=O)(=O)c1ccc(Cl)cc1	/	/	/	.	/
Clc1ccc(Cc2ccc(SCc3ccccc3)nn2)c(Cl)c1	.	.	72	.	.
COc1ccccc1OC(C)C(=O)N1CC(=O)Nc2ccccc21 (centres undefined)	.	.	/	.	/
Cc1cccc(C)c1OCCOC(=O)c1n[nH]c2ccccc12	.	.	89	.	.
O=C1CC(=O)OC(c2ccc([N+](=O)[O-])cc2)O1	/	/	/	.	/
O=C(O)CSc1cc(C(=O)c2cc(F)ccc2O)cn2c(=O)c3c(-c4ccccc4)csc3nc12	.	50	.	.	.
CCC(C)(C)n1nnnc1C(c1ccc(O)c(OC)c1)N1CCc2ccccc2C1 (centres undefined)	.	.	82.2	.	.
Cc1ccc(O)c(C=Nc2cc(C)ccc2O)c1	.	.	.	.	.
CCN1C[C@@H]2[C@@H]3C(=O)N(C)C(=O)[C@@H]3[C@](CC)(C1=O)N2C(=O)c1ccc(C(C)(C)C)cc1	/	/	/	.	/
O=[N+]([O-])c1cc2cccnc2c2ncccc12	.	.	.	.	.
CCCC(c1nnnn1Cc1ccc(OC)cc1)N1CCN(c2ccccc2OC)CC1 (centres undefined)	.	.	.	.	.
Cc1ccc([N+](=O)[O-])cc1S(=O)(=O)Nc1ccc(O)c(Sc2ncn[nH]2)c1	.	.	/	41	/
COc1ccccc1-c1cnc(C(O)c2cccc(F)c2)[nH]1 (centres undefined)	/	/	/	.	/
O=C(O)c1ccc2c(c1)C(=O)N(Cc1ccco1)C2=O	.	.	/	.	/
Cc1occc1-c1nnc(SCC(=O)c2cc3ccccc3oc2=O)o1	.	60.3	.	.	.
O=C(NC(c1ccccc1)c1ccccc1)C1(c2cccs2)CCOCC1	+	?	.	.	.
CCOC(=O)CSc1nc2c(c(=O)[nH]c(=O)n2C)n1CCc1ccccc1	.	.	.	.	.
O=c1cc(-c2ccco2)oc2c1ccc1ccccc12	.	.	77	.	.
SMILES	PABP polyA inh	eIF4H FP inh	14-3-3 Bad PPI	MLLE-PAM2 inh	eIF4E 4G PPI
CCC(=NCCc1ccc(OC)c(OC)c1)C1=C(O)CC(C)(C)CC1=O	.	+	.	.	.
O=C(NN1C(=O)/C(=C/C=C/c2ccco2)SC1=S)c1ccccc1O	+	94.3	74.8	.	35.9
COc1ccc(OC)c2c1C(=O)c1ccccc1C2=O	+	.	.	/	.
CC(C)(C)[C@H]1CCC(=O)N([C@H](CSc2ccccc2)Cc2ccccc2)CC1	.	.	/	.	/
COc1ccccc1OCC(=O)Nn1c(=S)[nH]c2ncccc2c1=O	.	.	.	44	.
COc1ccc(CCNc2nc(C)c(C(C)=O)s2)cc1OC	.	.	/	40	/
O=C(O)c1csc(-n2nc(-c3ccccc3)cc2C(F)(F)F)n1	.	.	.	.	.
Cc1cc(C(=O)O)ccc1-c1ccc(/C=C2\NC(=O)N(Cc3ccccc3Cl)C2=O)o1	.	.	.	.	.
CCOC(=O)C(CC)c1cc2n(c(=O)c1C#N)CCC21OCCO1 (centres undefined)	/	/	/	.	/
CC(C)Cc1nnc(NC(=O)c2cc3c(s2)CCC3)s1	.	54	.	.	.
O=C(Nc1c2c(nn1-c1ccccc1)CS(=O)(=O)C2)c1cc2ccccc2o1	.	.	/	.	/
CC(C)CNCC1OCc2ccccc2CO1	.	.	.	.	.
CC(=O)Oc1ccccc1/C=C/c1ccc2ccccc2[n+]1C	+	.	/	.	/
CCN(C(=O)CN1CCCc2ccccc21)c1c(N)n(Cc2ccccc2)c(=O)[nH]c1=O	+	99	/	/	/
COc1ccc(-c2ccc(/C=C3/C(=N)N4C(C)=CSC4=NC3=O)o2)c([N+](=O)[O-])c1	+	91	.	.	.
O=C(NCC1CCCO1)c1ccc(N2CCCCC2)c([N+](=O)[O-])c1 (centres undefined)	.	.	/	.	/
O=[N+]([O-])c1cc2ccccc2c(O)c1O	/	/	/	40.9	/
O=C(NNC(=S)Nc1ccc(Br)cc1Cl)c1ccncc1	.	.	.	47	.
CC1CC(C)CN(CCCNS(=O)(=O)c2ccc3c(c2)oc(=O)n3C)C1 (centres undefined)	?	?	/	.	/
O=C(COC(=O)/C=C/c1ccco1)Nc1ncc(Cl)cc1Cl	+	79	.	.	.
COc1ccc(CN2CCN(C(=O)CC(C)C)CC2)c2ccccc12	.	.	83	.	.
C/C(=N\NC(=O)Cc1cccn1C)c1ccco1	.	.	.	.	44
COc1ccc(C(=O)/C=C/c2ccc(N3CCCCC3)c([N+](=O)[O-])c2)cc1	+	+	.	.	.
O=c1[nH]c2cc3c(cc2cc1CN(CCCO)Cc1nnnn1Cc1ccc(F)cc1)OCO3	.	.	.	46	.
N#Cc1c(C(F)(F)F)cc(-c2ccccc2)nc1SCC(=O)Nc1sc2c(c1C#N)CCC2	+	.	.	.	.
SMILES	PABP polyA inh	eIF4H FP inh	14-3-3 Bad PPI	MLLE-PAM2 inh	eIF4E 4G PPI
CCC(C)(C)n1nnnc1C(c1ccccc1)N1CCc2ccccc2C1 (centres undefined)	.	.	.	.	.
Cc1cccc(-c2cc3nc4c(c(NCc5ccco5)n3n2)CCCC4)c1	.	.	.	.	.
Cc1ccc(C)c2c1c1ccccc1n2C	.	.	.	.	.
CC(C)(C)c1cc(C(=O)Nc2cccnc2)cc(C(=O)Nc2cccnc2)c1	.	.	/	.	/
Cc1ccc(S(=O)(=O)Nc2cccc(C(=O)NCCN3CCOCC3)c2)cc1F	/	/	/	.	/
O=C(CN1CCN(S(=O)(=O)c2cc(C(F)(F)F)ccc2Cl)CC1)N1CCc2ccccc2C1	/	/	/	.	/
c1ccc(COc2cccc(-c3cc4nc(NCCc5ccncc5)ccn4n3)c2)cc1	/	/	/	.	/
Cc1cc(NC(=O)c2cc3cc([N+](=O)[O-])ccc3s2)no1	/	/	/	.	/
COc1ccc(CCN2C(=O)NC(NC(C)=O)(C(F)(F)F)C2=O)cc1OC (centres undefined)	+	.	.	.	.
COc1ccc(CN2CCCC(C(=O)c3cccc(OC(C)C)c3)C2)cc1Cn1cccn1 (centres undefined)	.	.	.	.	.
O=C(c1cccc(N2C(=O)C3C4C=CC(C4)C3C2=O)c1)N1CCCCCC1 (centres undefined)	.	.	77	.	.
Cc1ccc(N(CC(=O)NC2CCCC2)C(=O)CNC(=O)c2cccs2)c(C)c1	.	.	/	.	/
